Measured values reported in PubChem BioAssay (NCI).
About 83,000 compounds went through this panel and 20% of them were active in at least one assay; those are over-represented in the sample as a whole.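 Growth was measured after 48 h exposure to one concentration of compound in 96-well plates. Values under 10 count as active.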 A number with no mark means an inactive call. The source made the active and inactive calls.

system: SN12C renal; experiment: NCI-60 one-dose screen, 48 h (100 = growth as untreated, 0 = no growth, -100 = all killed); conditions: 10 µM unless noted

SMILES	growth
O=C(/C=C1\C(=O)N(Cc2ccccc2)c2ccccc21)c1ccc(OCCN2CCCCC2)cc1	0.718% (active)
CCCCCCNC(=O)Oc1ccc(/C(=C(/C)Cc2ccc(OC)cc2)c2ccc(OCCN(C)C)cc2)cc1	60.3%
COc1ccc(-c2nc(SCC(C)C)nc(Nc3ccc(C)cc3)c2C#N)cc1	41.3%
CCOC(=O)C1CCCN1C(=O)C1(NC(C)=O)CCCC1 (stereo not given)	118%
CCOC(=O)C1=NN(c2ccccc2)C2=NC(=O)/C(=C\c3cn(-c4ccccc4)nc3-c3cc4ccccc4o3)C(=O)N12	94.3%
CC1=C(C)C[C@]2(C(=O)O[C@H]3CCCC[C@@H]32)[S@](=O)C1	102%
CC(=N\N=C(N)N)/C(=N/N=C(N)N)c1ccccc1	107%
O=C1/C(=C\c2cn(-c3nc(N4CCOCC4)nc(N4CCOCC4)n3)c3ccccc23)c2ccccc2N1c1c(Cl)cccc1Cl	64.8%
Cc1ccc(CC(=O)O)c(C)c1	99.4%
N=C(N)N=Nc1ccc(NN=C(N)N)cc1	89%
CCCNC(=O)Oc1ccc(/C(=C(/C)Cc2ccc(OC)cc2)c2ccc(OCCN3CCCCC3)cc2)cc1	84.9%
CCCCN(CCCC)CCCNc1c2c(nc3ccc(Cl)cc13)CCCC2	93.2%
CCCCCCCCCCN1CC2CCCCC2C1 (stereo not given)	75.7%
N=C(N)N=Nc1ccc(NN=C(N)N)c2ccccc12	73.2%
Cc1c(Cc2ccccc2)c(=O)oc2c(C)c(OCC(=O)n3nc(C#N)cc3N)ccc12	102%
